How the values were obtained:
Assay in all cases: DAPPL (digital affinity profiling via proximity ligation, sequencing); 10 mM Tris-HCl pH 7.5, 50 mM NaCl, 1 mM DTT, 4% glycerol, room temperature, 30 min; GST-TFs on glutathione beads, 16-mer random dsDNA library, 0.1% formaldehyde crosslink after washing; high values mean tight binding
FEV = target: T1, FEV (Homo sapiens, UniProt Q99581 1-238); conditions: protein: recombinant; tags: N-terminal GST; dsDNA, one strand shown
T1 sequence: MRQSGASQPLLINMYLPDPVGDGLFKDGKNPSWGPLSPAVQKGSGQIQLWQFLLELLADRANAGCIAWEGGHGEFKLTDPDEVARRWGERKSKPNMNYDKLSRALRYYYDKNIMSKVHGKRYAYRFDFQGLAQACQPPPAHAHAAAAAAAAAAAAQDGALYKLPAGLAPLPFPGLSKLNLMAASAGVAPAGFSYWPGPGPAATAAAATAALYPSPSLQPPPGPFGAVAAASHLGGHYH
Outline: (§1)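 In yeast, human transcription factors were expressed with a GST fusion, then pulled down on glutathione beads and given DNA barcodes. Pooled with a tag-only sample, they were exposed to 200 nmole of a 16-mer random double-stranded DNA library (Tris/NaCl/DTT/glycerol buffer, room temperature, 30 min), washed, crosslinked with 0.1% formaldehyde, proximity-ligated using BsaI/T4 ligase for 1 h at 37 °C, PCR-amplified and read on an Illumina NextSeq500. Each hexamer's frequency of reads for a factor, divided by the matching frequency for the tag-only sample, gives the binding signal.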

ETV5 = ETV5 (Homo sapiens, UniProt P41161 1-510); conditions: protein: recombinant; tags: N-terminal GST; dsDNA, one strand shown
Chain of ETV5 (P41161 whole entry): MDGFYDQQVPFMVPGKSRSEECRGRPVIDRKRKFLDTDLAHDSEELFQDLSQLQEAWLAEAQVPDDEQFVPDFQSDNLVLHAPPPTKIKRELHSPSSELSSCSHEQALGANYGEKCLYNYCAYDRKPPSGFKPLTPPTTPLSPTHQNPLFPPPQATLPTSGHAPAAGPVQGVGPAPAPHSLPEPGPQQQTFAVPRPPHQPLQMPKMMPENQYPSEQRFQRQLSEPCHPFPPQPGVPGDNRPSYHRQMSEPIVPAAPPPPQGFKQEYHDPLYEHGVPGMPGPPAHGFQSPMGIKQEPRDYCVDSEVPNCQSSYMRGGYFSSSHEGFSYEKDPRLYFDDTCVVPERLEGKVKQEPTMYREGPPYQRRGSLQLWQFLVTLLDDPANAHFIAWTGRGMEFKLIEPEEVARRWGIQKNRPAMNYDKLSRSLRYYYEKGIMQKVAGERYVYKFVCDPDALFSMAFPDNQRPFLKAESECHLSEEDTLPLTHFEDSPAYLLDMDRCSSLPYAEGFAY
Outline: as §1

HSF1 = HSF1 (Homo sapiens, UniProt Q00613 1-529); conditions: protein: recombinant; tags: N-terminal GST; chain copies: 3; dsDNA, one strand shown
Chain of HSF1 (Q00613 whole entry): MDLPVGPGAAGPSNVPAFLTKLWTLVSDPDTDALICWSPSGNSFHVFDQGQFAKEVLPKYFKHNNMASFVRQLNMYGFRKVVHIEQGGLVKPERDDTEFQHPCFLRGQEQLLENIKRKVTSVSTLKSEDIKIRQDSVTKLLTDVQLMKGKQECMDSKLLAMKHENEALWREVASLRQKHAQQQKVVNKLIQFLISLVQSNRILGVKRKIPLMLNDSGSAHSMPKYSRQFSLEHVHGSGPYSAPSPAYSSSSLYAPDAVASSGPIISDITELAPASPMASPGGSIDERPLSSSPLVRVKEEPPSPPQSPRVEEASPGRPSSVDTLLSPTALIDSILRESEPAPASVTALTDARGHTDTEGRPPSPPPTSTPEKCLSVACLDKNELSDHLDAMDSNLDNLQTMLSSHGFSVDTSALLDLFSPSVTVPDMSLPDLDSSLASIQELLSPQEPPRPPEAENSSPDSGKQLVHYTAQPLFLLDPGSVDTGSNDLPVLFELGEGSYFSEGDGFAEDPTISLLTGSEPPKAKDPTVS
Outline: as §1

SPIC = target: T2, SPIC (Homo sapiens, UniProt Q8N5J4 1-248); conditions: protein: recombinant; tags: N-terminal GST; dsDNA, one strand shown
T2 sequence: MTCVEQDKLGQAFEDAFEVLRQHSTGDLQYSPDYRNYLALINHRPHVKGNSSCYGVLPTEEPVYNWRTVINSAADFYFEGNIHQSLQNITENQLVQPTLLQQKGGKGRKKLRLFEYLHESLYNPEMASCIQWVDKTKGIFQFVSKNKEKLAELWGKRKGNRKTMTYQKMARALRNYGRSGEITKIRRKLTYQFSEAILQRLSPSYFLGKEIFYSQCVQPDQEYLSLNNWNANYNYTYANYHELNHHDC
Outline: as §1

ELF4 = ELF4 (Homo sapiens, UniProt Q99607 1-663); conditions: protein: recombinant; tags: N-terminal GST; dsDNA, one strand shown
Chain of ELF4 (Q99607 whole entry): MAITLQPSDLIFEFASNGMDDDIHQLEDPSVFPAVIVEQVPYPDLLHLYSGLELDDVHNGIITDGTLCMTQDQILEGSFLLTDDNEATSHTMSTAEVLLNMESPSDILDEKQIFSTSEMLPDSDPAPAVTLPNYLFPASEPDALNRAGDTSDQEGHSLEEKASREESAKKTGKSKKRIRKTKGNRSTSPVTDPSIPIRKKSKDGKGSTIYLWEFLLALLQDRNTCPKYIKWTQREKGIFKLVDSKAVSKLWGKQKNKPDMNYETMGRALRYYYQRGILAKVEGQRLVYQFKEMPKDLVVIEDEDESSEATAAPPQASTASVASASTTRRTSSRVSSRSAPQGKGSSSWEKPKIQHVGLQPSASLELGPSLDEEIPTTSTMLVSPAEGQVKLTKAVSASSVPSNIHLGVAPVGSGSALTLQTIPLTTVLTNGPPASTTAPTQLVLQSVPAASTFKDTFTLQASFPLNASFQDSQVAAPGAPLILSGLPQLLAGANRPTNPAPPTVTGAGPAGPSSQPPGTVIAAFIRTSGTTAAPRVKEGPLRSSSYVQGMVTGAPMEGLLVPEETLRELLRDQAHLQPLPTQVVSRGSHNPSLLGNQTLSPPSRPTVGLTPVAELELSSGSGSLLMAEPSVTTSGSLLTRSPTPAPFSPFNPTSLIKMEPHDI
Outline: as §1

ELK4 = target: T3, ELK4 (Homo sapiens, UniProt P28324-2 1-405); conditions: protein: recombinant; tags: N-terminal GST; dsDNA, one strand shown
T3 sequence: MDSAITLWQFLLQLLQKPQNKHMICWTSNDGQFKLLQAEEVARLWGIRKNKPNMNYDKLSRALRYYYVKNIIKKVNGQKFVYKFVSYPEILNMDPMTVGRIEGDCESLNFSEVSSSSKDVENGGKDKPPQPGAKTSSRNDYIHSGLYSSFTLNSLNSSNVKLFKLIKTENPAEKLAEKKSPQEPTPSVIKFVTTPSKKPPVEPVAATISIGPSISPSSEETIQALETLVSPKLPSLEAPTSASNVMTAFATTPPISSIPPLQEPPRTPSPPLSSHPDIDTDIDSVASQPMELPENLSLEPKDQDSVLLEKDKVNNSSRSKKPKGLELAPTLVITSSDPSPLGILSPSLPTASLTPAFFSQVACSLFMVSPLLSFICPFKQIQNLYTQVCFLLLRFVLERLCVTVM
Outline: as §1

ETV2 = target: T4, ETV2 (Homo sapiens, UniProt O00321 1-342); conditions: protein: recombinant; tags: N-terminal GST; dsDNA, one strand shown
T4 sequence: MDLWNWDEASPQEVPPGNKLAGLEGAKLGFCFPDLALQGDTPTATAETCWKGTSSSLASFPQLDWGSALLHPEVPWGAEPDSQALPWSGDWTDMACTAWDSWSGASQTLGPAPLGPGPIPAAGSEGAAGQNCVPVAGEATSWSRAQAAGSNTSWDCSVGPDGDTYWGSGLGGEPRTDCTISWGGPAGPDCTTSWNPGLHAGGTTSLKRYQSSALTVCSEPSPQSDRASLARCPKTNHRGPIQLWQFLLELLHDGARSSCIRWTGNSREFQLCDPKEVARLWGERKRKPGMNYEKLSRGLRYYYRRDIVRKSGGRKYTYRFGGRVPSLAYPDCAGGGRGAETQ
Outline: as §1

ELF3 = target: T5, ELF3 (Homo sapiens, UniProt P78545 1-371); conditions: protein: recombinant; tags: N-terminal GST; dsDNA, one strand shown
T5 sequence: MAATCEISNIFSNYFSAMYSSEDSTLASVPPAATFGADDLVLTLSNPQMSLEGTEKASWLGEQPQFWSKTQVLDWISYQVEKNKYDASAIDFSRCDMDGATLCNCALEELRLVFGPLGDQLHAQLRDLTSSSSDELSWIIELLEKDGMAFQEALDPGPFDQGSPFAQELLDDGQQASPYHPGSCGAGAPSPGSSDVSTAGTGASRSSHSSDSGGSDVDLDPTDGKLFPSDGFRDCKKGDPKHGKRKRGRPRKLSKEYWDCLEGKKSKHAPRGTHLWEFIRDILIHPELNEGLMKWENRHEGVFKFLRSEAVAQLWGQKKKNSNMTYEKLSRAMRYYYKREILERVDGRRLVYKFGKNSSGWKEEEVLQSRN
Outline: as §1

CRX = CRX (Homo sapiens, UniProt O43186 1-299); conditions: protein: recombinant; tags: N-terminal GST; dsDNA, one strand shown
Chain of CRX (O43186 whole entry): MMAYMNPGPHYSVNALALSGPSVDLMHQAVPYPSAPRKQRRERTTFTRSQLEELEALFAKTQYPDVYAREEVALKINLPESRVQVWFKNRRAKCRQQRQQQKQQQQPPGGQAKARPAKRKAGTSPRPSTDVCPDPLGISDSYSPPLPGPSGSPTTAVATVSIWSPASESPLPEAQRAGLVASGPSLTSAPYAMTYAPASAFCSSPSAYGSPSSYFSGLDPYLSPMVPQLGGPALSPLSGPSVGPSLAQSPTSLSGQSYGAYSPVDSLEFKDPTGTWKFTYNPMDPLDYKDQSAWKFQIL
Outline: as §1

ETV1 = ETV1 (Homo sapiens, UniProt P50549 1-477); conditions: protein: recombinant; tags: N-terminal GST; dsDNA, one strand shown
Chain of ETV1 (P50549 whole entry): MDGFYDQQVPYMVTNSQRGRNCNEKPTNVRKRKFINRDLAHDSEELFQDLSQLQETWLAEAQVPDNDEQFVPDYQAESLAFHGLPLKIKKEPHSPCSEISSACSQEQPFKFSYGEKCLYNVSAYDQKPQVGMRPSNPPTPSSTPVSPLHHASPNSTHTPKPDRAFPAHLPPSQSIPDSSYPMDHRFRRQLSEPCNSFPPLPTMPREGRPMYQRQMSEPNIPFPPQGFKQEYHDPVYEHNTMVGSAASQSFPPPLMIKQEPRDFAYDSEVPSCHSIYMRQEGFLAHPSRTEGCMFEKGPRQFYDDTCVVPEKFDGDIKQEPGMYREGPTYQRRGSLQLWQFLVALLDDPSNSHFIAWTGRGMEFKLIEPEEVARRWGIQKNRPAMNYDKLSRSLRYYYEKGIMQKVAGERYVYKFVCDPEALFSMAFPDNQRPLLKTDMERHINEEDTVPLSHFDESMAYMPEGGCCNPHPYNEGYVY
Outline: as §1

ERF = target: T6, ERF (Homo sapiens, UniProt P50548 1-548); conditions: protein: recombinant; tags: N-terminal GST; dsDNA, one strand shown
T6 sequence: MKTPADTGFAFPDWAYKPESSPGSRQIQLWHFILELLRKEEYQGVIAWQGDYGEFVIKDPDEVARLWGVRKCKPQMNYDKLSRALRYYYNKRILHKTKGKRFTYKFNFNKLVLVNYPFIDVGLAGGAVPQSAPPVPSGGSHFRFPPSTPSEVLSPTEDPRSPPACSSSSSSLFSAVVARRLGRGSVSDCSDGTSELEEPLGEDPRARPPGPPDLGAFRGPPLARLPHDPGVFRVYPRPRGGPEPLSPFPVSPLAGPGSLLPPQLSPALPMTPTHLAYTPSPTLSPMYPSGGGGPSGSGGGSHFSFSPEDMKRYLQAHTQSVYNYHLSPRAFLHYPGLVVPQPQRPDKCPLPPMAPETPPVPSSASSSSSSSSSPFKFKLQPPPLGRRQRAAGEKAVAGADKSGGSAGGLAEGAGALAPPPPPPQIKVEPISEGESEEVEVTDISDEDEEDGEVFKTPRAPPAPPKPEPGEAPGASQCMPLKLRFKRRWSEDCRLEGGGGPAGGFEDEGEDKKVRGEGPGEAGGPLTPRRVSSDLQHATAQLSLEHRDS
Outline: as §1

ETV3L = target: T7, ETV3L (Homo sapiens, UniProt Q6ZN32 1-361); conditions: protein: recombinant; tags: N-terminal GST; dsDNA, one strand shown
T7 sequence: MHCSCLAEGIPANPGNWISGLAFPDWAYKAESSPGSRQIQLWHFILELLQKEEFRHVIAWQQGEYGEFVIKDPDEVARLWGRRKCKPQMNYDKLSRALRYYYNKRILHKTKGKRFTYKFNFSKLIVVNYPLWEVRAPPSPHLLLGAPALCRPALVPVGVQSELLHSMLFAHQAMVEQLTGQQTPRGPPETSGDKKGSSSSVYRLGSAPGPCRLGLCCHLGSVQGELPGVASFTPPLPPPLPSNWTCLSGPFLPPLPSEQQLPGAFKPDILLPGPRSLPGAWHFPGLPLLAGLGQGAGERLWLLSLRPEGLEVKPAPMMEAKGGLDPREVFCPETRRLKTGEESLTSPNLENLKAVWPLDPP
Outline: as §1

ETS2 = target: T8, ETS2 (Homo sapiens, UniProt P15036 1-469); conditions: protein: recombinant; tags: N-terminal GST; dsDNA, one strand shown
T8 sequence: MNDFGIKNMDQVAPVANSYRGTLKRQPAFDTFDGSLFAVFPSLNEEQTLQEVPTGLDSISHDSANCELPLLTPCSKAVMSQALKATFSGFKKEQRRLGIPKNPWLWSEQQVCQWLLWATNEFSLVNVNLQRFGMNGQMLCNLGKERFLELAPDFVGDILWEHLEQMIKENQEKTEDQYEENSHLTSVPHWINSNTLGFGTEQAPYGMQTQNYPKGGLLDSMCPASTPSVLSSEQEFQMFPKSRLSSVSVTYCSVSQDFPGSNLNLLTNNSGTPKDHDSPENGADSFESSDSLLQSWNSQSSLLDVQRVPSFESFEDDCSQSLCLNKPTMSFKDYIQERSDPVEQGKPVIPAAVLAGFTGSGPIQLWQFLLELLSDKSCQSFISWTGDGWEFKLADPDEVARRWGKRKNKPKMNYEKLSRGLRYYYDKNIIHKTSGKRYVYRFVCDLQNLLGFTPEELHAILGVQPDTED
Outline: as §1

SPDEF = target: T9, SPDEF (Homo sapiens, UniProt O95238 1-335); conditions: protein: recombinant; tags: N-terminal GST; dsDNA, one strand shown
T9 sequence: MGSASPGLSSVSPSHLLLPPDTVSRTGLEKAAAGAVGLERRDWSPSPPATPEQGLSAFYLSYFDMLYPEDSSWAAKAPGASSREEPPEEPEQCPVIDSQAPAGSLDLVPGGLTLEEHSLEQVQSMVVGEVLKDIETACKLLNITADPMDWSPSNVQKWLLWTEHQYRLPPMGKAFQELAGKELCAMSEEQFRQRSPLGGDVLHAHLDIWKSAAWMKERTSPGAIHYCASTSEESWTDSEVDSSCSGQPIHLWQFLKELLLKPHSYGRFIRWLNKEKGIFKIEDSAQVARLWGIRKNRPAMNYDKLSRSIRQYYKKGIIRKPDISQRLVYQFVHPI
Outline: as §1

ETV7 = target: T10, ETV7 (Homo sapiens, UniProt Q9Y603 1-341); conditions: protein: recombinant; tags: N-terminal GST; dsDNA, one strand shown
T10 sequence: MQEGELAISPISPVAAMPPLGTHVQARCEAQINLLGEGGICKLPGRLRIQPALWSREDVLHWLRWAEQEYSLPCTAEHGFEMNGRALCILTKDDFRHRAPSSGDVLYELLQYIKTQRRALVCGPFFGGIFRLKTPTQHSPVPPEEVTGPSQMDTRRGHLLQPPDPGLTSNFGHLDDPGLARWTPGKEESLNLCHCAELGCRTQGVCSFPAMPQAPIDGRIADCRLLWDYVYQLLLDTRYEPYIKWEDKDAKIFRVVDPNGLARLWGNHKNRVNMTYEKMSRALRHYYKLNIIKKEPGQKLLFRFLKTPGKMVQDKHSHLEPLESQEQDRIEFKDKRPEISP
Outline: as §1

ELF5 = target: T11, ELF5 (Homo sapiens, UniProt Q9UKW6-2 1-255); conditions: protein: recombinant; tags: N-terminal GST; dsDNA, one strand shown
T11 sequence: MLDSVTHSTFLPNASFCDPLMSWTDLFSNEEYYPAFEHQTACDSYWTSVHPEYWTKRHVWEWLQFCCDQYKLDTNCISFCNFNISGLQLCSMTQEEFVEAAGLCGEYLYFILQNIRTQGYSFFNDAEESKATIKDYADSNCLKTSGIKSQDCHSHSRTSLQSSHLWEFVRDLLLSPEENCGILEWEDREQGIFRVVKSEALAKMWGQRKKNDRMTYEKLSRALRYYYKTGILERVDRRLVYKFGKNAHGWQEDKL
Outline: as §1

ETV3 = target: T12, ETV3 (Homo sapiens, UniProt P41162-2 1-143); conditions: protein: recombinant; tags: N-terminal GST; dsDNA, one strand shown
T12 sequence: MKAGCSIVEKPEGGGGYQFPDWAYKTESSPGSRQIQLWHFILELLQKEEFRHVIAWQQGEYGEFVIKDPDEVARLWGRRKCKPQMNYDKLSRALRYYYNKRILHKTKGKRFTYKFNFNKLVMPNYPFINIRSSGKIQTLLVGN
Outline: as §1

ETV6 = ETV6 (Homo sapiens, UniProt P41212 1-452); conditions: protein: recombinant; tags: N-terminal GST; dsDNA, one strand shown
Chain of ETV6 (P41212 whole entry): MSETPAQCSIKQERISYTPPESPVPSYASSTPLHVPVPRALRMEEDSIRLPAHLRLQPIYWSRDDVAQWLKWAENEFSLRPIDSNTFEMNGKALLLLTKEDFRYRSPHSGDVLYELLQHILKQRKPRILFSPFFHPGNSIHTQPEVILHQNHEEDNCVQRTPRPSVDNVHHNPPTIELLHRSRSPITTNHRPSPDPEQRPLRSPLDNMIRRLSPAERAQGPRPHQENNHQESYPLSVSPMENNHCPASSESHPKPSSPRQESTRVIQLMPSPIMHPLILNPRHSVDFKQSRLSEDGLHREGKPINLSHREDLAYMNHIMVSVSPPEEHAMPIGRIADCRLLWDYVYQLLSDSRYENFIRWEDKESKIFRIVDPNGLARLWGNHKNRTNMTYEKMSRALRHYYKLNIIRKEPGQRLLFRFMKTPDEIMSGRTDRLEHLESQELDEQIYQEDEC
Outline: as §1

With GCTGCT the binding signal (FEV) was 1.27 fold enrichment (6-mer frequency, TF over GST control), the binding signal (ETV5) was 1.25 fold enrichment (6-mer frequency, TF over GST control) and the binding signal (HSF1) was 1.13 fold enrichment (6-mer frequency, TF over GST control). For the same sequence, the binding signal (SPIC) was 1.5 fold enrichment (6-mer frequency, TF over GST control), the binding signal (ELF4) was 1.29 fold enrichment (6-mer frequency, TF over GST control) and the binding signal (ELK4) was 1.36 fold enrichment (6-mer frequency, TF over GST control). The binding signal (ETV2) was 1.25 fold enrichment (6-mer frequency, TF over GST control), the binding signal (ELF3) was 1.37 fold enrichment (6-mer frequency, TF over GST control) and the binding signal (CRX) was 1.27 fold enrichment (6-mer frequency, TF over GST control). The binding signal (ETV1) was 1.42 fold enrichment (6-mer frequency, TF over GST control), the binding signal (ERF) was 1.11 fold enrichment (6-mer frequency, TF over GST control) and the binding signal (ETV3L) was 1.43 fold enrichment (6-mer frequency, TF over GST control). The binding signal (ETS2) was 1.43 fold enrichment (6-mer frequency, TF over GST control), the binding signal (SPDEF) was 1.21 fold enrichment (6-mer frequency, TF over GST control) and the binding signal (ETV7) was 1.21 fold enrichment (6-mer frequency, TF over GST control). For the same sequence, the binding signal (ELF5) was 1.23 fold enrichment (6-mer frequency, TF over GST control), the binding signal (ETV3) was 1.2 fold enrichment (6-mer frequency, TF over GST control) and the binding signal (ETV6) was 1.27 fold enrichment (6-mer frequency, TF over GST control).

— publication PMC7862700, “An all-to-all approach to the identification of sequence-specific readers for epigenetic DNA modifications on cytosine”
